# Source: the supplement of paper PMC4466140
# B1: unnamed (peptide)
# chain: RRLRDKYKLPIVDAD
# Key:
# Assay in all cases: SPOT peptide array binding signal intensity (averaged, normalized) (arbitrary units (background-subtracted, floor 0; scale differs between SH3 domains)); higher = stronger binding of the SH3 domain to the peptide
# [1] = target: AgAbp1
# Procedure: (§1)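 GST-tagged SH3 domains from S. cerevisiae (Sc), A. gossypii (Ag), C. albicans (Ca) and S. pombe (Sp) were incubated at 10 ug/ml overnight at 4 C on cellulose SPOT membranes carrying 292 synthetic 15-mer peptides mined from the S. cerevisiae proteome (cysteines replaced by serines). Binding was detected with anti-GST antibody, HRP secondary and chemiluminescence, quantified with Genespotter, and reported as normalized spot intensities averaged over biological replicates.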
# [2] = target: AgBbc1
# Procedure: as §1
# [3] = target: AgBem1-D1
# Procedure: as §1
# [4] = target: AgBzz1-D1
# Procedure: as §1
# [5] = target: AgBzz1-D2
# Procedure: as §1
# [6] = target: AgCyk3
# Procedure: as §1
# [7] = target: AgFus1
# Procedure: as §1
# [8] = target: AgHof1
# Procedure: as §1
# [9] = target: AgHse1
# Procedure: as §1
# [10] = target: AgLsb1
# Procedure: as §1
# [11] = target: AgLsb4
# Procedure: as §1
# [12] = target: AgMyo5
# Procedure: as §1
# [13] = target: AgNbp2
# Procedure: as §1
# [14] = target: AgRvs167
# Procedure: as §1
# [15] = target: AgSho1
# Procedure: as §1
# [16] = target: AgSla1-D1-D2
# Procedure: as §1
# [17] = target: AgSla1-D3
# Procedure: as §1
# [18] = target: CaAbp1-D1
# Procedure: as §1
# [19] = target: CaAbp1-D2
# Procedure: as §1
# [20] = target: CaBbc1
# Procedure: as §1
# [21] = target: CaBem1-D1
# Procedure: as §1
# [22] = target: CaBzz1-D1
# Procedure: as §1
# [23] = target: CaBzz1-D2
# Procedure: as §1
# [24] = target: CaCyk3
# Procedure: as §1
# [25] = target: CaFus1
# Procedure: as §1
# [26] = target: CaHof1
# Procedure: as §1
# [27] = target: CaHse1
# Procedure: as §1
# [28] = target: CaLsb1
# Procedure: as §1
# [29] = target: CaLsb4
# Procedure: as §1
# [30] = target: CaMyo5
# Procedure: as §1
# [31] = target: CaNbp2
# Procedure: as §1
# [32] = target: CaRvs167
# Procedure: as §1
# [33] = target: CaRvs167-3
# Procedure: as §1
# [34] = target: CaSho1
# Procedure: as §1
# [35] = target: CaSla1-D1-D2
# Procedure: as §1
# [36] = target: CaSla1-D3
# Procedure: as §1
# [37] = target: ScAbp1
# Procedure: as §1
# [38] = target: ScBbc1
# Procedure: as §1
# [39] = target: ScBem1-D1
# Procedure: as §1
# [40] = target: ScBzz1-D1
# Procedure: as §1
# [41] = target: ScBzz1-D2
# Procedure: as §1
# [42] = target: ScCyk3
# Procedure: as §1
# [43] = target: ScFus1
# Procedure: as §1
# [44] = target: ScHof1
# Procedure: as §1
# [45] = target: ScHse1
# Procedure: as §1
# [46] = target: ScLsb1
# Procedure: as §1
# [47] = target: ScLsb2
# Procedure: as §1
# [48] = target: ScLsb3
# Procedure: as §1
# [49] = target: ScLsb4
# Procedure: as §1
# [50] = target: ScMyo3
# Procedure: as §1
# [51] = target: ScMyo5
# Procedure: as §1
# [52] = target: ScNbp2
# Procedure: as §1
# [53] = target: ScPex13
# Procedure: as §1
# [54] = target: ScRvs167
# Procedure: as §1
# [55] = target: ScSho1
# Procedure: as §1
# [56] = target: ScSla1-D1-D2
# Procedure: as §1
# [57] = target: ScSla1-D3
# Procedure: as §1
# [58] = target: SpAbp1-D1
# Procedure: as §1
# [59] = target: SpBbc1
# Procedure: as §1
# [60] = target: SpBzz1-D1
# Procedure: as §1
# [61] = target: SpBzz1-D2
# Procedure: as §1
# [62] = target: SpCyk3
# Procedure: as §1
# [63] = target: SpHof1
# Procedure: as §1
# [64] = target: SpHof1-2
# Procedure: as §1
# [65] = target: SpHof1-3
# Procedure: as §1
# [66] = target: SpHse1
# Procedure: as §1
# [67] = target: SpLsb1
# Procedure: as §1
# [68] = target: SpLsb4
# Procedure: as §1
# [69] = target: SpMyo1
# Procedure: as §1
# [70] = target: SpNbp2
# Procedure: as §1
# [71] = target: SpPex13
# Procedure: as §1
# [72] = target: SpRvs167
# Procedure: as §1
# [73] = target: SpSla1-D1-D2
# Procedure: as §1
# [74] = target: SpSla1-D3
# Procedure: as §1
binder,measurement,setting,value
B1,SPOT peptide array binding signal intensity,[1],38
same,SPOT peptide array binding signal intensity,[2],20.8
same,SPOT peptide array binding signal intensity,[3],52
same,SPOT peptide array binding signal intensity,[4],32
same,SPOT peptide array binding signal intensity,[5],61.5
same,SPOT peptide array binding signal intensity,[6],1
same,SPOT peptide array binding signal intensity,[7],163
same,SPOT peptide array binding signal intensity,[8],17
same,SPOT peptide array binding signal intensity,[9],748
same,SPOT peptide array binding signal intensity,[10],6
same,SPOT peptide array binding signal intensity,[11],18
same,SPOT peptide array binding signal intensity,[12],0.75
same,SPOT peptide array binding signal intensity,[13],63
same,SPOT peptide array binding signal intensity,[14],3.33
same,SPOT peptide array binding signal intensity,[15],83
same,SPOT peptide array binding signal intensity,[16],299
same,SPOT peptide array binding signal intensity,[17],3
same,SPOT peptide array binding signal intensity,[18],311
same,SPOT peptide array binding signal intensity,[19],326
same,SPOT peptide array binding signal intensity,[20],13
same,SPOT peptide array binding signal intensity,[21],5.5
same,SPOT peptide array binding signal intensity,[22],180
same,SPOT peptide array binding signal intensity,[23],34.5
same,SPOT peptide array binding signal intensity,[24],3
same,SPOT peptide array binding signal intensity,[25],318
same,SPOT peptide array binding signal intensity,[26],0.5
same,SPOT peptide array binding signal intensity,[27],12.2
same,SPOT peptide array binding signal intensity,[28],1
same,SPOT peptide array binding signal intensity,[29],13
same,SPOT peptide array binding signal intensity,[30],1.5
same,SPOT peptide array binding signal intensity,[31],102
same,SPOT peptide array binding signal intensity,[32],5.5
same,SPOT peptide array binding signal intensity,[33],42.5
same,SPOT peptide array binding signal intensity,[34],241
same,SPOT peptide array binding signal intensity,[35],5
same,SPOT peptide array binding signal intensity,[36],1.75
same,SPOT peptide array binding signal intensity,[37],14.5
same,SPOT peptide array binding signal intensity,[38],8.5
same,SPOT peptide array binding signal intensity,[39],26
same,SPOT peptide array binding signal intensity,[40],18
same,SPOT peptide array binding signal intensity,[41],23
same,SPOT peptide array binding signal intensity,[42],22
same,SPOT peptide array binding signal intensity,[43],115
same,SPOT peptide array binding signal intensity,[44],1
same,SPOT peptide array binding signal intensity,[45],1110
same,SPOT peptide array binding signal intensity,[46],9
same,SPOT peptide array binding signal intensity,[47],7.5
same,SPOT peptide array binding signal intensity,[48],90
same,SPOT peptide array binding signal intensity,[49],8
same,SPOT peptide array binding signal intensity,[50],2.5
same,SPOT peptide array binding signal intensity,[51],1.5
same,SPOT peptide array binding signal intensity,[52],90
same,SPOT peptide array binding signal intensity,[53],0.5
same,SPOT peptide array binding signal intensity,[54],3.33
same,SPOT peptide array binding signal intensity,[55],411
same,SPOT peptide array binding signal intensity,[56],36.5
same,SPOT peptide array binding signal intensity,[57],13
same,SPOT peptide array binding signal intensity,[58],88.5
same,SPOT peptide array binding signal intensity,[59],0.75
same,SPOT peptide array binding signal intensity,[60],56
same,SPOT peptide array binding signal intensity,[61],0.5
same,SPOT peptide array binding signal intensity,[62],2.5
same,SPOT peptide array binding signal intensity,[63],54.5
same,SPOT peptide array binding signal intensity,[64],12
same,SPOT peptide array binding signal intensity,[65],318
same,SPOT peptide array binding signal intensity,[66],346
same,SPOT peptide array binding signal intensity,[67],49.2
same,SPOT peptide array binding signal intensity,[68],44
same,SPOT peptide array binding signal intensity,[69],1.25
same,SPOT peptide array binding signal intensity,[70],105
same,SPOT peptide array binding signal intensity,[71],9
same,SPOT peptide array binding signal intensity,[72],0.833
same,SPOT peptide array binding signal intensity,[73],3
same,SPOT peptide array binding signal intensity,[74],6
